Drawing on PubChem BioAssay (Tox21), this text covers Potency and outcome for 13 compounds.

Experiment [1] can be described thus: qHTS assay to identify small molecule antagonists of the estrogen related receptor (ERR) signaling pathway from Tox21 library - cell viability counter screen (AID 1224834). Also: nearly all actives have a fitted effect of over 30% in size. Also: potency is read from the fitted curve at half-maximal effect. In outline:
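After 17.5 h of compound exposure at 37 C, ERR cells are incubated with CellTiter-Fluor for 30 min and fluorescence intensity serves as the viability measure.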
A general note: In qHTS, concentration-response curves come from the screen itself.

Experiment [2] deals with Luciferin 4-monooxygenase (Photinus pyralis) (UniProt P08659). Put plainly: qHTS assay to identify small molecule inhibitors of firefly luciferase (AID 1224835). Also: nearly all actives have a fitted effect of over 25% in size. Also: potency is read from the fitted curve at half-maximal effect. A digest of the protocol: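 Biochemical qHTS: compounds run as interplate titrations against purified firefly enzyme, with D-luciferin and ATP each at its KM concentration. Light output recorded by CCD imaging.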
Chain of Luciferin 4-monooxygenase (Photinus pyralis) (P08659 whole entry, looked up): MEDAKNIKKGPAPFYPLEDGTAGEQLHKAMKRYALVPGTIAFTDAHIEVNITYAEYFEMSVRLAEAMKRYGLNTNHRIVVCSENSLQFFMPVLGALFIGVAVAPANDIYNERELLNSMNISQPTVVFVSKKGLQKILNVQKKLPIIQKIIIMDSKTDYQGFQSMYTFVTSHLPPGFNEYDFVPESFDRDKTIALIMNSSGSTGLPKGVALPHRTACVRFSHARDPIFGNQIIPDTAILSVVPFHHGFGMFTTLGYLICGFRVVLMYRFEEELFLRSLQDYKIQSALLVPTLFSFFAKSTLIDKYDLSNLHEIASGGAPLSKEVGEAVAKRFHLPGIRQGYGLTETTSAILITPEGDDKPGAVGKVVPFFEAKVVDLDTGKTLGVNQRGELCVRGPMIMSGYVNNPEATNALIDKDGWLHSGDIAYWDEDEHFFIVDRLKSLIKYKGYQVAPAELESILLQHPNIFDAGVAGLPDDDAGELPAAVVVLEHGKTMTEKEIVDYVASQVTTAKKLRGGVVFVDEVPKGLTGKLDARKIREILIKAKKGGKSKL

Experiment [3] in a line: qHTS assay to identify small molecule agonists of the constitutive androstane receptor (CAR) signaling pathway - cell viability counter screen (AID 1224836). Also: nearly all actives have a fitted effect of over 45% in size. Also: potency is read from the fitted curve at half-maximal effect. A digest of the protocol: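 Cell viability multiplexed with the CAR agonist screen: CellTiter-Fluor fluorescence after 23 hr at 37 C. HepG2-CYP2B6-hCAR cells got compounds at 15 concentrations with PK11195 at 0.75 uM final.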

Experiment [4] is described as follows: qHTS assay to identify small molecule antagonists of the constitutive androstane receptor (CAR) signaling pathway - cell viability counter screen (AID 1224837). Also: nearly all actives have a fitted effect of over 45% in size. Also: potency is read from the fitted curve at half-maximal effect. A digest of the protocol: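 Counter screen run in HepG2-CYP2B6-hCAR cells: 4 hr settle, compound titration (15 concentrations) with 50 nM CITCO, 23 hr at 37 C/5% CO2, CellTiter-Fluor fluorescence.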

Experiment [5] concerns the target Nuclear receptor subfamily 1 group I member 3 (Homo sapiens) (UniProt Q14994). Put plainly: qHTS assay to identify small molecule antagonists of the constitutive androstane receptor (CAR) signaling pathway (AID 1224838).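 Also: HepG2 cells stably expressing hCAR with CYP2B6 luciferase reporter stimulated by CITCO; nearly all actives have a fitted effect of over 40% in size.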 Also: potency is read from the fitted curve at half-maximal effect. In outline:
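Cell line: HepG2 double-stable for hCAR and CYP2B6-2.2kb reporter. Agonist: CITCO, 50 nM final. Compounds: 15 concentrations, 24 h, 37 C. Detection: ONE-Glo luminescence.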

For experiment [6] the target is unchanged. Put plainly: qHTS assay to identify small molecule agonists of the constitutive androstane receptor (CAR) signaling pathway (AID 1224839).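 Also: HepG2 cells stably carrying human CAR and a CYP2B6 luciferase reporter; series mostly up to about 92 µM; nearly all actives have a fitted effect of over 15% in size.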 A digest of the protocol: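 Luminescent ONE-Glo read-out after 24 hr, 37 C exposure of double-stable HepG2-CYP2B6-hCAR reporter cells to a 15-point compound series, in the presence of 0.75 uM PK11195 (final).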
Experiment [7] in a line: qHTS assay to identify small molecule antagonists of the estrogen related receptor signaling pathway with the pleiotropic PPARgamma coactivator (PGC) from Tox21 10K library - cell viability counter screen (AID 1224840; active = well fitted cell-killing curve with a large enough effect in the repeat runs, not every such curve was filed as active; also: nearly all actives have a fitted effect of over 40% in size; also: potency is read from the fitted curve at half-maximal effect). A digest of the protocol: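 Following seeding of 2,000 PGC/ERR cells/well and 6 hours' incubation, test compounds were delivered in DMSO. The plates then sat 17.5 hours at 37 C before a fluorogenic live-cell protease reagent (CellTiter-Fluor) was read after 30 min.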

For experiment [8], the target named is Thyrotropin receptor (Homo sapiens) (UniProt P16473). Put plainly: qHTS assay to identify small molecule agonists of the thyroid stimulating hormone receptor (TSHR) signaling pathway (AID 1224843; calls by dose curve; also: nearly all actives have a fitted effect of over 45% in size; also: potency is read from the fitted curve at half-maximal effect). In outline:
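Steps: seed 800 TSHR-HEK293 cells per well; add test compound and hold 30 min at ambient temperature; dispense cAMP-d2 then anti-cAMP cryptate; incubate 1 h at ambient; measure fluorescence intensity.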

Experiment [9] in a line: qHTS assay to identify small molecule agonists of the hypoxia (HIF-1) signaling pathway - cell viability counter screen (AID 1224844; calls by dose curve; also: nearly all actives have a fitted effect of over 50% in size; also: potency is read from the fitted curve at half-maximal effect). In outline: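 Cells (HRE-bla ME-180, 2,000 per well) sat 5 hrs at 37C, got compound for 17 hrs, were read for CCF4-AM FRET, and were finally lysed with CellTiter-Glo for a 30 min room-temperature luminescence read.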
The nature of experiment [10]: qHTS assay to identify small molecule antagonists of the retinoid acid receptor (RAR) signaling pathway - cell viability counter screen (AID 1159551). Also: nearly all actives have a fitted effect of over 35% in size. In outline:
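Retinol-stimulated (1 uM final) C3RL4 cells, compound 6 h, 37 C; readout CellTiter-Glo luminescence (ATP) after 30 min RT incubation.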

The nature of experiment [11]: qHTS assay to identify small molecule antagonists of the estrogen related receptor signaling pathway with the pleiotropic PPARgamma coactivator (PGC) from Tox21 10K library (AID 1224841; call rule not given here; also: series mostly up to about 92 µM; actives are mostly falling curves and most rising ones were filed inactive; nearly all actives have a fitted effect of over 50% in size). In outline: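 qHTS antagonist format: PGC/ERR cells, 2k/well, compound in DMSO by pin transfer after 6 h attachment, 18 h treatment at 37 C, One-Glo luminescence read at 30 min.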

A short description of experiment [12]: qHTS assay to identify small molecule agonists of the estrogen related receptor signaling pathway with the pleiotropic PPARgamma coactivator (PGC) from Tox21 10K library (AID 1224842). Also: nearly all actives have a fitted effect of over 15% in size. A digest of the protocol:
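PGC/ERR reporter cell line, 2,000 cells per well, incubated 6 h at 37 C before 23 nL compound in DMSO was added. After 18 h at 37 C, One-Glo luminescence read following 30 min at room temperature.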

Experiment [13] in a line: qHTS assay to identify small molecule agonists of the retinoic acid receptor (RAR) signaling pathway (AID 1159553). Also: potency is read from the fitted curve at half-maximal effect. A digest of the protocol: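 Reporter readout comes from luciferase under RARE control in C3RL4 cells; compound exposure lasts 6 hr at 37 C in 5% CO2, and luminescence is recorded following a 30 min room-temperature incubation with reagent.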

Records with an inconclusive call do not appear. Unmarked numbers belong to inactive results. Active and inactive are the calls of the source. Unless noted, calls follow the shape of the dose curve; as a rule, active = well fitted curve in the direction sought with a large enough effect in the repeat runs; inconclusive = weak or mixed curves; inactive = no such curve, though single readings can be large; an effect the other way counts as inactive or inconclusive.

Chain of Nuclear receptor subfamily 1 group I member 3 (Homo sapiens) (Q14994 whole entry, looked up): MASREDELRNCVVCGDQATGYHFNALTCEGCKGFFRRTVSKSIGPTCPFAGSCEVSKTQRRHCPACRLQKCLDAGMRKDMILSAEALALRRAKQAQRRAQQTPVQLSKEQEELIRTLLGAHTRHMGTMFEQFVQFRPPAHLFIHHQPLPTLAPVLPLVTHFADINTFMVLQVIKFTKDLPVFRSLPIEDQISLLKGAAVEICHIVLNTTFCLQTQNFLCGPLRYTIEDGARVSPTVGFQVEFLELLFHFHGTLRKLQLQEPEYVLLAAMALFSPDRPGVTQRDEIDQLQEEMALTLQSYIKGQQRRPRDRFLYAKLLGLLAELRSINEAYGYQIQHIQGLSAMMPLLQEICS
Chain of Thyrotropin receptor (Homo sapiens) (P16473 whole entry, looked up): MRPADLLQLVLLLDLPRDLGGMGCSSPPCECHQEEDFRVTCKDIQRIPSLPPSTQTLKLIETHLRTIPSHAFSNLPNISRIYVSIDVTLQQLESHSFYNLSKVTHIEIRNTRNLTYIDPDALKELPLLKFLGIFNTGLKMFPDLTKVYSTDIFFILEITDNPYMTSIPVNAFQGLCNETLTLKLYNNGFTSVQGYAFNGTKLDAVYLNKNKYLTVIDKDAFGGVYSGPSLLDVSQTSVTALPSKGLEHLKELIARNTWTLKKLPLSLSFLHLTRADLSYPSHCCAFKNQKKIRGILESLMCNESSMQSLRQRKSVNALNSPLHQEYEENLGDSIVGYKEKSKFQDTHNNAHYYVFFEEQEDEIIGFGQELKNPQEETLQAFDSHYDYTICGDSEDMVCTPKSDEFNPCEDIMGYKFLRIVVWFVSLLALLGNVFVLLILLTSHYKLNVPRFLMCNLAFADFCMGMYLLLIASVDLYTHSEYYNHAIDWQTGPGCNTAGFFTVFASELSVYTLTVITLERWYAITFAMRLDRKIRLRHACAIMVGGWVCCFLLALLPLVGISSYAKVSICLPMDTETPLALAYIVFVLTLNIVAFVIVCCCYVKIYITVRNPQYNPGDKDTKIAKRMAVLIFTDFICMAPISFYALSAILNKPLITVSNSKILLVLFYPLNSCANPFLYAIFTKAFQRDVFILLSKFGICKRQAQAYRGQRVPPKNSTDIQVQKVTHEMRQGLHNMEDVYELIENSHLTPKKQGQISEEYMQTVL

For the compound `COP(=S)(OC)Oc1ccc(S(N)(=O)=O)cc1`, the Potency result in experiment [1], in experiment [2], in experiment [3], in experiment [4], in [5] and in [6] was “inactive” in each case. The Potency result in [7], in experiment [8] and in experiment [9] was “inactive” each time.

For `CCOC(=O)N(C)C(=O)CSP(=S)(OCC)OCC`, the Potency result in experiment [10], in experiment [1], in experiment [2], in experiment [3], in experiment [4] and in experiment [5] was “inactive” each time. Further, the Potency result in experiment [7] and in experiment [9] was “inactive” throughout.

Consider `CCOP(=O)(OCC)OP(=O)(OCC)OCC`, for which the Potency result in experiment [10], in experiment [1], in experiment [2], in experiment [3], in [4] and in [5] was “inactive” each time. Also, the Potency entry in experiment [7], in [8] and in experiment [9] was “inactive” throughout.

Turning to `CC(C)CC(N(C)C)C1(c2ccc(Cl)cc2)CCC1` (stereo unspecified), the Potency result in experiment [10], in [1], in [2], in experiment [3], in experiment [4] and in experiment [7] was “inactive” each time. Also, the Potency result in experiment [11], in [8] and in experiment [9] was “inactive” throughout. Also, the compound was called inactive in experiment [12].

With `O=C(Nc1ccccc1)N(Cc1ccc(Cl)cc1)C1CCCC1`, the Potency result in [10], in experiment [13], in experiment [2] and in experiment [9] was “inactive” throughout. For the same compound, the figures for the Potency in experiment [1], in experiment [4] and in experiment [8] were 48.6 µM (active), 61.1 µM (active) and 48.6 µM (active), respectively.

In the case of `COc1cccc2c1cc([N+](=O)[O-])c1c(C(=O)O)cc3c(c12)OCO3`, the Potency in experiment [1] is 30.6 µM (active); in experiment [2] it was 71 µM (active); in experiment [3] it was 27.3 µM (active); in experiment [4], 27.3 µM (active); in [5], 12.2 µM (active); in experiment [7], 30.6 µM (active). Moreover, in experiment [9], the Potency is 54.9 µM (active). The Potency result in experiment [6], in experiment [11] and in experiment [8] was “inactive” throughout. The result in experiment [12] was inactive.

With `Nc1n[nH]c(N)n1`, the Potency entry in experiment [10], in experiment [13], in experiment [1], in experiment [2], in experiment [4] and in experiment [6] was “inactive” in each case. The Potency entry in experiment [7] and in experiment [8] was “inactive” throughout. For the same compound, in [5], the Potency is 27.8 µM (active).

For the compound `O=NN1CCN(N=O)CC1`, the Potency result in [1], in [2], in experiment [3], in experiment [4], in [5] and in experiment [7] was “inactive” throughout. Moreover, the Potency entry in experiment [11], in [8] and in experiment [9] was “inactive” each time. Also, the compound was called inactive in [12].

For `c1cc[c]([Hg][c]2ccccc2)cc1`, the Potency result in experiment [10], in experiment [3], in [4] and in [8] was “inactive” throughout. Besides, the Potency in [13] is 8.63 µM (active); in experiment [2], 17.8 µM (active); in experiment [9], 49 µM (active).

With `C[C@]12CC[C@H]3[C@@H](CC=C4C[C@@H](O)CC[C@@]43C)[C@@H]1CC[C@@H]2O`, the Potency result in [10], in [13], in experiment [1], in experiment [3], in [4] and in [7] was “inactive” in each case. Besides, the Potency result in experiment [9] is “inactive”.

On to `Cc1ccccc1CO[C@@H]1C[C@@]2(C(C)C)CC[C@]1(C)O2`, for which the Potency entry in experiment [13], in experiment [1], in experiment [2], in experiment [3], in [4] and in [5] was “inactive” each time. Also, the Potency result in [6], in experiment [7] and in [9] was “inactive” throughout.

On to `CCCCc1c(C)nc(NCC)[nH]c1=O`, for which the Potency result in experiment [1], in [2], in experiment [3], in experiment [4], in experiment [5] and in [6] was “inactive” each time. Further, the Potency entry in experiment [7], in experiment [11], in [8] and in experiment [9] was “inactive” each time.

In the case of `CCCCOC(=O)[C@@H](C)Oc1ccc(Oc2ccc(C#N)cc2F)cc1`, the Potency result in [10], in experiment [1], in [2], in experiment [3], in [4] and in [5] was “inactive” in each case. For the same compound, the Potency entry in experiment [6], in [7], in experiment [11] and in [9] was “inactive” each time.
